Values without a mark were called inactive. The call rests on the fitted dose curve; in most records, active means well fitted curve in the direction sought with a large enough effect; inconclusive means small, poorly fitted or top-dose-only effect, or another doubt; inactive means no such curve, though single readings can be large or run the other way.
target: Alpha-galactosidase (Coffea arabica) (UniProt Q42656); experiment: Counterscreen for Glucocerebrosidase Inhibitors: qHTS Assay for Coffee Bean alpha-Galactosidase at pH 4.5 (AID 957); conditions: purified coffee bean alpha-galactosidase, fluorogenic substrate; series mostly up to 76.9 µM; activity change, negative = inhibition: at the top concentration;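 further: plate controls were enzyme alone for no effect and no enzyme for full effect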
Outline: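 Coffee bean alpha-galactosidase 2 nM, substrate 4-MU-alpha-Gal 80 uM, pH 4.5 citrate/Tween-20, 20 min RT. Cpd titration 0.7 nM–77 uM. Stop pH 10, fluorescence 365/440 nm; Hill-equation AC50.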

Alpha-galactosidase (Coffea arabica), sequence (Q42656 whole entry, looked up): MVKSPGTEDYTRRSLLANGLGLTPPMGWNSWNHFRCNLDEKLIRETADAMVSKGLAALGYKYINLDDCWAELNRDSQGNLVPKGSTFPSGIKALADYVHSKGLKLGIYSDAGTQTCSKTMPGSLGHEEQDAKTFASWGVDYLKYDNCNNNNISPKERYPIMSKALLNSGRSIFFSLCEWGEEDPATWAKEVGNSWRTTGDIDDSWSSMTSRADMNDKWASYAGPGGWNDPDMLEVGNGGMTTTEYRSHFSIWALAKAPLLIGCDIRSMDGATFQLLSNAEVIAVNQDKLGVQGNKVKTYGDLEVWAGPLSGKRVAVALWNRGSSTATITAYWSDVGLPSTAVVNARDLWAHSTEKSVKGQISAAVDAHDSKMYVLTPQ

Structure (SMILES) | activity change, negative = inhibition [%]
C[C@@](N)(Cc1ccc(O)c(O)c1)C(=O)O | 2.02
C[C@H](N)C1CCC(C(=O)Nc2ccncc2)CC1 (some centres undefined) | -1.96
CCN(c1nc(N)c(C(=O)N=C(N)N)nc1Cl)C(C)C | -3.48
CC(C)[C@@H]1NC(=O)[C@H](CCCCN)NC(=O)[C@H](Cc2c[nH]c3ccccc23)NC(=O)[C@H](Cc2ccc(O)cc2)NC(=O)[C@H](C)N(C)C(=O)[C@H](Cc2ccccc2)NC1=O | -0.755
C[C@@H]1c2cccc(O)c2C(O)=C2C(=O)[C@@]3(O)C(O)=C(C(N)=O)C(=O)[C@@H](N(C)C)[C@@H]3[C@@H](O)[C@@H]21 | -2.89
COC(=O)C1=C(C)NC(C)=C(C(=O)OCCN(C)Cc2ccccc2)[C@@H]1c1cccc([N+](=O)[O-])c1 | -15.8
N.N.N.N.N.N.N.N.N.N.N.N.N.N.O.O.[Ru].[Ru].[Ru] | 0.406
Cc1cccc(/C=C\c2ccccc2)n1 | -4.09
S=C(S)O[C@@H]1C[C@@H]2C[C@H]1[C@@H]1CCC[C@H]21 | 0.369
CN1CCc2cccc3c2[C@@H]1Cc1ccc(O)c(O)c1-3 | -2.52
COc1cc2c(cc1C(F)(F)F)N(C(=O)Nc1cc(F)cc(-c3cccnc3)c1)CC2 | 0.101
Fc1cccc(/C=N\N=C/c2cccc(F)c2)c1 | -2.22
C[C@@H](COc1ccccc1)N(CCCl)Cc1ccccc1 | -6.1
CC(=O)O[C@@H]1C[C@]2(C)[C@H](C[C@@H](O)[C@H]3[C@@]4(C)CC[C@@H](O)[C@@H](C)[C@@H]4CC[C@@]32C)/C1=C(\CCC=C(C)C)C(=O)O | -1.6
